Consider five molecules from PubChem BioAssay.

Inconclusive results are not listed. The source made the active and inactive calls.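 Rule for the calls, unless noted: active = viability loss from added drug above about 55%, and viability with drug at most 40%, in both replicates (limit read from the data, passing the limit was not always enough); inconclusive = both conditions met in only one replicate; inactive = neither replicate meets both conditions.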

The nature of experiment [1]: reducers of endogenous Her2 protein level, primary screen, SKBR3 breast tumor cells, AlphaScreen, ATP viability (AID 461;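 active = Her2 level under about 52% in both replicate screens, with viability over 70% of control, limit read from the data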;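 for Her2 level: lower value means less Her2 protein in the cells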;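 for viability: percent of carrier control wells set as 100% viability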). The conditions noted are these: 18-24 h, measured here: SKBR3 viability, ATP luminescence, at 10 µM. For orientation: Bead proximity is the source of the signal in Alpha formats.
Experiment [2] addresses Receptor tyrosine-protein kinase erbB-2 (Homo sapiens) (UniProt P04626). The description is as above. The conditions noted are these: 18-24 h, at 10 µM, stronger effect = lower value.
The nature of experiment [3]: SK-BR-3 cell growth inhibitors, pilot screen, 24 h, human (AID 572;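 active = viability at or below 10% of carrier control in both of two separate runs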;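 note: compound exposure lasted between 18 and 24 h rather than exactly 24 h; 100% = carrier-treated control wells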). The conditions noted are these: SK-BR-3 viability, CellTiter-Glo luminescence, at 10 µM, stronger effect = lower value. On the technique in general: In ATP-based viability assays light output follows the ATP content of the culture.
Experiment [4] in a line: HUVEC growth inhibition – cell-based, human, primary screen (AID 575;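 active = viability at or below 30% in both replicate assays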;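 note: 100% = median of untreated cell wells with 0.1% DMSO on each plate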). The conditions noted are these: HUVEC proliferation, CellTiter-Glo luminescence, 72 h; at 10 µM; stronger effect = lower value.
A short description of experiment [5]: growth inhibitors of H69AR lung tumor, primary screen, human, duplicate replicates (AID 580;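 active = viability at or under a set limit in both replicates, limit being median viability minus 3 SD, cut at about 48% in these data, passing the limit was not always enough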;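 note: 100% = mean luminescence of untreated wells and 0% = no signal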). The conditions noted are these: H69AR lung tumor cells viability, ATP luminescence, 72 h; at 10 µM; stronger effect = lower value.
The nature of experiment [6]: reversal of MRP1-mediated doxorubicin resistance, pilot screen, H69AR cells, doxorubicin co-treatment (AID 601). The conditions noted are these: CellTiter-Glo, 72 h, at 10 µM; for differential viability (reversal): stronger effect = higher value.
Experiment [7] is described as follows: 384-well plate pilot, post-Golgi transport modulator project, inhibition of yeast transport mutant growth (AID 636; in the data active = inhibition above about 31%). The conditions noted are these: absorbance 615 nm, about 18 h, stronger effect = higher value.
The nature of experiment [8]: growth suppression of yeast trafficking mutant, preliminary HTS, modulators of trafficking downstream of Golgi apparatus project, 1536-format plate, OD 615 nm (AID 637; in the data active = inhibition above about 30%). The conditions noted are these: yeast transport mutant growth, absorbance 615 nm, 18 h; stronger effect = higher value.
A short description of experiment [9]: OD615 S. cerevisiae growth inhibition, permissive medium, pilot counter-assay, permissive growth control for S. cerevisiae lifespan shortening project (AID 705;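 active = growth inhibition above 25% in both replicates, a cutoff set 3 SD above the mean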). The conditions noted are these: OD615, 24 h, at 10 µM, stronger effect = higher value.
The nature of experiment [10]: Restrictive medium S. cerevisiae growth inhibition, OD615, pilot screen of yeast lifespan reduction project, restrictive growth control (AID 706;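 active = growth inhibition above a set limit, 3 SD over mean compound inhibition, in both replicates, cut at about 43% in these data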;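 note: modified DeaD lifespan yeast strain shifted to restrictive glucose medium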). The conditions noted are these: OD615, 48 h, at 10 µM, stronger effect = higher value.
Experiment [11] is described as follows: viability gain of MRP-1-high H69AR cells under doxorubicin, pilot screen, MRP-1 activator project, CellTiter-Glo, duplicate (AID 807;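 active = viability increase at or above a cutoff of the median across tested compounds plus 3 SD, cut at about 8.5% in these data, passing the limit was not always enough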;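 note: compound pretreatment 18-22 h then 72 h combined with doxorubicin; 0% = doxorubicin alone and 100% = vehicle without doxorubicin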). The conditions noted are these: H69AR viability with doxorubicin, CellTiter-Glo luminescence; at 10 µM; stronger effect = higher value.
A short description of experiment [12]: growth suppression of beta-catenin knockout HCT116, pilot screen, human colon tumor cells (AID 823;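 active = cell viability at or below a set limit in both duplicate runs, the limit being the all-compound median minus 4 SD, cut at about 23% in these data, passing the limit was not always enough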;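 note: 0% = wells killed by 20 µM Hyamine and 100% = untreated DMSO cell wells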). The conditions noted are these: CellTiter-Glo, 60 h, at 10 µM, stronger effect = lower value.
Experiment [13] is described as follows: growth suppression of PTEN-deleted HCT116, pilot screen, cell-based, HCT116 clonal line, CellTiter-Glo (AID 824;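 active = viability at or below 27.92% in each of two runs, the all-compound median minus 4 SD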;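 note: 0% = 20 µM Hyamine control and 100% = vehicle cell control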). The conditions noted are these: 60 h, at 10 µM, stronger effect = lower value.
Experiment [14] is described as follows: inhibitors of the yeast RAM network, pilot screen, dse1pr::URA3 reporter, 5-FOA selection (AID 869;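 active = inhibition over a set limit, the all-compound mean plus 3 SD, in both replicate runs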;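 note: 0% = DMSO wells with no growth and 100% = 10 µM 1-NA-PP1 with full growth; RAM network block rescues cells from 5-FOA so hits raise OD615 growth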). The conditions noted are these: S. cerevisiae dse1pr::URA3 5-FOA growth, OD615, 2 d; at 10 µM; stronger effect = higher value; strain carries analog-sensitive mutant Cbk1 kinase.
Experiment [15] is described as follows: RAM signaling pathway blockade in yeast – S. cerevisiae, Pdr1DBD-CYC8 efflux-inhibited sensitized strain, primary screen (AID 1298;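 active = RAM network inhibition above 8.4% in each of two replicates, 3 SD over the compound average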;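 note: 0% = DMSO untreated cells without growth and 100% = 10 µM 1-NA-PP1 full growth; higher means more yeast growth rescued from 5-FOA killing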). The conditions noted are these: S. cerevisiae cbk1-as DSE1-URA3 strain, 5-FOA growth OD615, 2 d; at 50 µM; stronger effect = higher value.
[16] abbreviates: H69AR cells + 2 uM doxorubicin, measured here: viability with 2 uM doxorubicin, stronger effect = lower value.
[17] abbreviates: H69AR cells, compound alone cytotoxicity.

Receptor tyrosine-protein kinase erbB-2 (Homo sapiens), sequence (P04626 whole entry, looked up): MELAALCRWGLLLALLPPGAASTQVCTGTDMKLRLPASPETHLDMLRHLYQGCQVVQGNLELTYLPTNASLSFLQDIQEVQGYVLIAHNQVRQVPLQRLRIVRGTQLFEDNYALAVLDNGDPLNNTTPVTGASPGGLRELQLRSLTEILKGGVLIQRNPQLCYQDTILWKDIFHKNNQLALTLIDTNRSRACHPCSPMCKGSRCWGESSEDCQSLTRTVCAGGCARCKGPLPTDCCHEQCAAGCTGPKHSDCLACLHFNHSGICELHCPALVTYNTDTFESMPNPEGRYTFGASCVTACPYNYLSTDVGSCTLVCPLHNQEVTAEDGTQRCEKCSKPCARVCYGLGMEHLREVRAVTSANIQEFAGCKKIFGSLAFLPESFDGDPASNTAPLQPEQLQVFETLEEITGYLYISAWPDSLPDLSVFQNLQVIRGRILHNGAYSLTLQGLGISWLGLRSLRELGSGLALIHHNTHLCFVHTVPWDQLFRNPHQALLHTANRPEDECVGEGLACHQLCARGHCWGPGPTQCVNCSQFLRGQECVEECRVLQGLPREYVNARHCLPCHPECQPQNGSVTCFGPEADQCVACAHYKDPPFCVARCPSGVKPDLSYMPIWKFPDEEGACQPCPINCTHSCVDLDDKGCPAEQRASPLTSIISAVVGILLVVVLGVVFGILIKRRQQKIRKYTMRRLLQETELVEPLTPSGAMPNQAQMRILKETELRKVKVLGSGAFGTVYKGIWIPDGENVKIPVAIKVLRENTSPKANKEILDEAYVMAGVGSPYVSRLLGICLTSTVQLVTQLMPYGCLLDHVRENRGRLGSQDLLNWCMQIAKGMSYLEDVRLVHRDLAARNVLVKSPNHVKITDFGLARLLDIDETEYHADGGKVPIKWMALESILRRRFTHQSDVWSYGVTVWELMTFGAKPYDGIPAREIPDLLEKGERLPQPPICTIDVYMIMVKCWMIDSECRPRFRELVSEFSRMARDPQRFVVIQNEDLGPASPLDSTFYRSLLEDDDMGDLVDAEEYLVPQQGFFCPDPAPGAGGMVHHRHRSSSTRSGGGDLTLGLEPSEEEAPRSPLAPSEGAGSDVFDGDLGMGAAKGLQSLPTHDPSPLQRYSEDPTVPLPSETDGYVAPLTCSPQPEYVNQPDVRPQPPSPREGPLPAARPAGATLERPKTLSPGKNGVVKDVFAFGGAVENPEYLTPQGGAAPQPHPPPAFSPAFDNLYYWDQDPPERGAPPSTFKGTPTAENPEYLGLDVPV

By viability is commonly meant a read-out of living cells in per cent, often relative to untreated cells. By inhibition is commonly meant the change of the read-out against control, counted positive when it falls. On to `Cc1c(C)n(C)c2ccc(C(=O)NCc3cccs3)cc12`, for which the viability is 93.5% in experiment [1]; 93.5% (inactive) in experiment [3]; 95.7% (inactive) in [4]; 90.7% (inactive) in [5]; 74.6% in experiment [6] (setting [16]); 90.7% in experiment [6] (setting [17]). Further, the results for the viability in experiment [12] and in [13] were 97.5% (inactive) and 96.8% (inactive), respectively. In addition, the Her2 level in [2] is 87.5% (inactive). For the same molecule, in [6] (H69AR cells + 2 uM doxorubicin), the differential viability (reversal) is 16.1% (inactive). Further, the inhibition in experiment [7] was -2.8% (inactive); in [8], -4.59% (inactive); in experiment [14] it was 1.61% (inactive). The growth inhibition was -23.4% (inactive) in experiment [9] and 1.59% (inactive) in experiment [10]. For the same molecule, the viability increase in experiment [11] is 3.39% (inactive). The RAM network inhibition in [15] is 0% (inactive).
Take `Cc1[nH]nc2c1C(=O)CC(C)(C)C2`: the viability in experiment [1] is 95.5%; in experiment [3] it was 95.5% (inactive); in [4], 100% (inactive); in [5] it was 89% (inactive); in experiment [6] (setting [16]), 83.7%; in experiment [6] (setting [17]), 89%. The values for the viability in experiment [12] and in experiment [13] were 95.8% (inactive) and 94% (inactive), respectively. For the same molecule, in [2], the Her2 level was 100% (inactive). Further, the differential viability (reversal) in experiment [6] (H69AR cells + 2 uM doxorubicin) was 5.23% (inactive). The inhibition in experiment [7] is -1.67% (inactive); in experiment [8], -10.3% (inactive); in experiment [14] it was 1.44% (inactive). Moreover, the growth inhibition in experiment [9] was 2.65% (inactive); in experiment [10], -3.72% (inactive). The viability increase in experiment [11] is -4.31% (inactive). Moreover, the RAM network inhibition in experiment [15] is 1.23% (inactive).
For the molecule `CC1NC2(C(=O)N(Cc3ccccc3)c3ccccc32)C2C(=O)N(c3ccccc3)C(=O)C12` (stereo not given), the viability in experiment [1] is 120%; in experiment [3], 120% (inactive); in [4] it was 95.5% (inactive); in experiment [5] it was 93.5% (inactive); in experiment [6] (setting [16]), 92.9%; in experiment [6] (setting [17]) it was 93.5%. The viability in experiment [12] was 97.1% (inactive); in experiment [13], 104% (inactive). Besides, the Her2 level in [2] was 100% (inactive). Besides, in [6] (H69AR cells + 2 uM doxorubicin), the differential viability (reversal) is 0.575% (inactive). The inhibition in [7] is -4.13% (inactive); in experiment [8] it was 1% (inactive); in experiment [14], 0.29% (inactive). For the same molecule, the growth inhibition in [9] is -5.06% (inactive); in experiment [10] it was -14.4% (inactive). In experiment [11], the viability increase was 1.77% (inactive). The RAM network inhibition in experiment [15] is 3.53% (inactive).
Consider `Cn1cc(Cl)c(C(=O)NC2CCCC2)n1`, for which the viability in experiment [1] is 83.5%; in [3], 83.5% (inactive); in experiment [4] it was 108% (inactive); in experiment [5], 105% (inactive); in experiment [6] (setting [16]), 91.3%; in experiment [6] (setting [17]) it was 105%. Besides, the results for the viability in experiment [12] and in experiment [13] were 104% (inactive) and 103% (inactive), respectively. In addition, the Her2 level in experiment [2] was 118% (inactive). Also, in experiment [6] (H69AR cells + 2 uM doxorubicin), the differential viability (reversal) was 14.1% (inactive). Also, the inhibition was -5.07% (inactive) in experiment [7], 5.5% (inactive) in [8] and 1.5% (inactive) in experiment [14]. The figures for the growth inhibition in experiment [9] and in [10] were -12.3% (inactive) and -8.69% (inactive), respectively. For the same molecule, the viability increase in experiment [11] was -0.89% (inactive). Also, the RAM network inhibition in experiment [15] is 2.86% (inactive).
For `CCC(=O)c1cc(F)c(N2CCN(C(=O)c3ccco3)CC2)cc1C`, the viability is 82% in [1]; 82% (inactive) in experiment [3]; 91.2% (inactive) in experiment [4]; 87.9% (inactive) in experiment [5]; 96.3% in [6] (setting [16]); 87.9% in experiment [6] (setting [17]). For the same molecule, the values for the viability in experiment [12] and in experiment [13] were 97.9% (inactive) and 88.3% (inactive), respectively. Moreover, the Her2 level in [2] is 90.5% (inactive). In addition, the differential viability (reversal) in experiment [6] (H69AR cells + 2 uM doxorubicin) is -8.33% (inactive). The inhibition in [7] was -0.8% (inactive); in experiment [8], 2.13% (inactive); in experiment [14], 1.4% (inactive). The growth inhibition in experiment [9] is -10.3% (inactive); in experiment [10], -0.62% (inactive). Further, the viability increase in experiment [11] is -0.95% (inactive). Besides, the RAM network inhibition in [15] was 0.21% (inactive).
